Measurements as given in the supplement of paper PMC3334620.
In all, about 33,000 sequences were measured (“E-score (-0.5 to 0.5)”: median about -0.043, highest 2% from about 0.37 on). The entries come from a sample that favours the highest values as a whole.

The sequences below were run against T1, Upc2 (UniProt Q12151) (assay: PBM E-score (8-mer binding enrichment) (E-score (-0.5 to 0.5)); higher = stronger / more preferred TF binding). Settings: protein concentration: 200 nM; construct: GST-full length.
T1 sequence: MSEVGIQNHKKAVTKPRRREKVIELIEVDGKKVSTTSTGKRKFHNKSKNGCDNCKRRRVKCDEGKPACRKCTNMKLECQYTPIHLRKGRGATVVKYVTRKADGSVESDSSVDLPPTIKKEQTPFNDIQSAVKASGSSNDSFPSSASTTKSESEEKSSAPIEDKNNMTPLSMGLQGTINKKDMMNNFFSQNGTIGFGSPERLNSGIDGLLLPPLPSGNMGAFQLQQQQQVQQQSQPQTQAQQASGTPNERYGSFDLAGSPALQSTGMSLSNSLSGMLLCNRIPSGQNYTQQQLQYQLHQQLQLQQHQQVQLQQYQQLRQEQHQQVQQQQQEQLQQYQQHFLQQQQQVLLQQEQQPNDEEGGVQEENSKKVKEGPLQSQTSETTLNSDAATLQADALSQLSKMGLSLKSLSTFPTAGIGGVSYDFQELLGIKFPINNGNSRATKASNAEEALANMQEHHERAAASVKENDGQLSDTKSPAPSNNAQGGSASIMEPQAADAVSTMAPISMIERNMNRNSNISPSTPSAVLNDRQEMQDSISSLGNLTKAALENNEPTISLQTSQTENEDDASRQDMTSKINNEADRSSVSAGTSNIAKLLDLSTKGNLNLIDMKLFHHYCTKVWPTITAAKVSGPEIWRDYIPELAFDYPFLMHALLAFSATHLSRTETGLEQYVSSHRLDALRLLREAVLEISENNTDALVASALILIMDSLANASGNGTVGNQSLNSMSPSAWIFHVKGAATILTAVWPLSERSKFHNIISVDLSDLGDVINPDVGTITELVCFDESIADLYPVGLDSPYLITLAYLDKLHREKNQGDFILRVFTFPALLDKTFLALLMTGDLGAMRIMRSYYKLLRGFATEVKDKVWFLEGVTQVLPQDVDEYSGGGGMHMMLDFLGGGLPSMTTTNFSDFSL
Protocol: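 Universal 'all 10-mer' protein binding microarrays (Agilent AMADID 015681) probed with GST-tagged S. cerevisiae TFs (full-length or DBD) made by in vitro transcription/translation (PURExpress), about 100-200 nM. Bound TF was detected with fluorescent anti-GST. Each ungapped 8-mer (which stands for itself and its reverse complement) is scored by the PBM enrichment score (E-score), a modified Wilcoxon-Mann-Whitney statistic from -0.5 to +0.5, computed with the Universal PBM Analysis Suite. Scale: above 0.35 generally sequence-specific binding.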

Sequence | PBM E-score
CCCGTAAC | 0.248
GCTAACGA | 0.304
CGCCGTAG | 0.0712
ATTTGCGC | 0.024
CGTACCCC | 0.391
CAGACTGA | -0.0971
CTTGATCA | -0.14
CTGTAAAG | -0.0138
AAAGAATT | -0.0689
TCGTTCAA | 0.459
AACGTCGA | 0.202
AGTCGTAG | 0.291
CGTCGTGC | 0.0916
ACCGTCGC | 0.233
CCACGACA | -0.131
AGTAAAAA | -0.0254
AAAGAGGT | -0.182
ATATACGG | 0.456
GCTGCGGA | -0.164
AACTCGTG | 0.178
CCATGCCG | -0.135
CATACGAG | 0.486
ATTTCTAA | -0.105
AAACGGGG | 0.398
AGCGTATA | 0.444

Sequence | PBM E-score
AAGACTGG | -0.109
GACGTAGA | 0.054
CCGCTTAA | 0.268
CGTAAACA | 0.39
AAGGACAT | 0.0482
GACGAGAC | 0.0394
AGCTCTCA | -0.214
TTGACCAA | -0.179
AGACGACG | 0.237
AACGCGAA | 0.23
GGCCGTAA | 0.255
GTCGTACA | 0.483
TTGTAAAA | 0.0751
ACTCGTTA | 0.35
ATCGATCG | 0.136
GCATCGAA | 0.00261
AACAGGTC | 0.056
CTACGGAC | -0.0487
AGACGATA | 0.138
ACGTATAC | 0.445
ACCGAACG | 0.269
CGCCTGTA | -0.0476
GCGTATAA | 0.444
CCTTAGGC | -0.0987
CCCGTAGG | -0.0508

Sequence | PBM E-score
AAACGGAC | 0.337
ACTTCACG | 0.0222
CACTGAGA | -0.0162
CGTACATC | 0.352
AAACGACT | 0.456
GACGATGA | -0.00259
CATAAACG | 0.462
GTGCGTTA | 0.0729
ATCGGTCG | 0.197
CGTCGAAC | 0.0511
CTCGTACC | 0.481
CCTTCCAA | -0.216
CAAATAGA | -0.0516
CCCATACA | -0.22
CTTTCTCA | 0.0661
AAACCAAA | 0.118
CTCGGCGC | 0.069
ATTGAACA | -0.0652
ACGAGGTC | 0.371
CCTAGTGC | -0.199
GCGAACAA | 0.139
GGGTTTAC | 0.144
AAAAAACG | 0.186
CTCTTGCC | -0.16
CGACGACG | 0.0684

Sequence | PBM E-score
ACGAGTAT | 0.376
ATATACAA | -0.0498
CGTACGTA | 0.364
ACGTATCA | 0.254
CGCGTACC | 0.302
GCTCGTTA | 0.39
GACGAAAA | 0.177
GTGCCAAC | -0.0672
CTGGTACA | -0.0228
GGAGTCCC | -0.172
GCATCGGA | -0.0207
CCATAGAA | -0.25
ACCGTACT | 0.214
ACATACGT | 0.239
GATGAAAA | 0.0354
GAACCACA | -0.0218
GGAAACGA | 0.428
GCGAGGCA | 0.195
TCCTCAAA | -0.24
CGCGTACG | 0.4
AGATGAAT | -0.206
GGATGCTA | -0.0482
TCGCCGCA | -0.0606
GCCATCTA | -0.299
AATCGTTA | 0.292

Sequence | PBM E-score
ATAGGTCC | -0.132
GCACGGAA | -0.15
CCTCCTCC | -0.105
AGCTACTC | -0.129
CGGGATAC | 0.18
CGAAGCAC | -0.0203
CATAATCC | -0.0711
CATTTTTC | 0.0327
GCGAGAGC | 0.23
CCTGAACG | 0.394
AGTTTACC | 0.0436
CGTTCGTC | 0.293
GAACCGTA | 0.269
AACGAAGC | 0.408
TACGAGCA | 0.465
ATTCGTAC | 0.452
CGGAAGAG | -0.146
CCAACGAA | 0.109
GCTTACGA | 0.421
CGTATAGC | 0.483
ATTTAGAA | -0.14
AGTATAAC | 0.172
ACAACTAC | -0.129
CTAATTCA | -0.0938
ACTTTACG | 0.409

Sequence | PBM E-score
CAGTTGAG | -0.255
CAAGATAG | -0.0974
AGTATATC | 0.0604
CCGTTTCA | 0.159
TCGGAAAA | 0.234
CGGTACGC | 0.324
AGTCGTAT | 0.467
CAAGTAAA | 0.0181
TAAAATCA | 0.0046
CTGTATAC | 0.281
CTTTCGGA | -0.11
GAAGTGCA | -0.153
AATAACGT | 0.133
TATACGCA | 0.449
ACGATCGT | 0.438
ATCGTCCG | -0.101
ATTACGTG | -0.118
GCGTCGCA | 0.19
CGGGACCC | -0.177
CCGAGTAC | 0.196
ACACGAGT | 0.162
CCCGTACG | 0.393
ACACGACC | 0.154
AAGATCGC | 0.148
CATACGGC | 0.383

Sequence | PBM E-score
ACGCTTAA | 0.135
CGTACGCC | 0.312
AGCCCTTC | -0.211
ATCCCGTA | 0.373
AATGGAGT | -0.266
AGGCGTGA | -0.00507
CATTTACC | -0.152
CTTGTATC | -0.0734
CTGAACTA | -0.104
ACGAGGAT | 0.355
GTGTACCA | 0.0546
CGTTAACC | 0.348
TCACGAGA | 0.0145
GGTATACA | -0.0256
CTCGTAGC | 0.4
AAACGATC | 0.447
GGGTCAAC | -0.231
CGGCCGTA | 0.378
AGAACGTG | -0.00321
TCATACGA | 0.469
ACCCTCGA | -0.244
AGAGCATA | -0.0221
